Data: PubChem BioAssay
Activity calls are given as the source filed them. Unless noted, no rule for the calls is given here.

How the values were obtained:
[1] = circadian clock period modulators, cell-based, LOPAC library, luminescence reporter (AID 2774); settings: circadian reporter cells, at 7 µM, actives lie on both sides;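 also: values are relative to mean of DMSO wells on each plate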
[2] = tested on: Hepatitis C virus NS3 helicase; test: HCV NS3 helicase inhibitors, primary screen, biochemical, fluorescence polarization, LOPAC1280 library (AID 687035; in the data active = inhibition above about 37%); settings: Purified HCV NS3 helicase, Cy5-dT15 ssDNA binding fluorescence polarization; stronger effect = higher value; concentration not given here
[3] = Cy5 fluorescence quenching or enhancement artefacts, artefact control for HCV NS3 helicase inhibitor project, biochemical, LOPAC1280 (AID 687037); settings: Cy5-DNA-NS3h complex fluorescence interference counterscreen
[4] = sensitizers of A549 cells to miR-34 induction, primary screen, imaging, A549 dox-inducible miR-34, nuclei and caspase counts (AID 1347080;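 active = compounds whose cell count with miR-34 switched on is under 0.7 times the count with it off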); settings: A549 miR-34 inducible, Hoechst nuclei count, 48 h
[5] = phospholipid biosynthesis inhibitors in animal cells, primary screen, cell-based, LOPAC library, screen 4 (AID 1347384); settings: phospholipid biosynthesis inhibition screen, at 10 µM
[6] = viability rescue of complex I mutant cybrids, primary screen, cell-based, galactose medium, ATP luminescence (AID 1645843;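 active = z-score of at least 1.8 in each of two replicates, scored against plate mean and spread of sample wells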;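 also: positive z means more ATP and so rescue of galactose-driven cybrid death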); settings: complex I mutant cybrid cells, 72 h, stronger effect = higher value
[7] = stronger effect = lower value, cell number ratio, induced over uninduced
[8] = measured here: relative caspase fold change +Dox/-Dox
[9] = measured here: total cells with miR-34 induction, stronger effect = lower value
[10] = measured here: total cells without miR-34 induction

Compound	period change [1]	inhibition [2]	fluorescence ratio (interference) [3]	fold change [4, 7]	fold change [4, 8]	cell count [4, 9]	cell count [4, 10]	outcome [5]	z-score [6]
CN1CC(O)C(O)C(O)C1CO (stereo not drawn)	0.06 h (inactive)	-3% (inactive)	1 (inactive)	0.95 (inactive)	1.01	10300	10800	inactive	0.28 (inactive)
O=C(O)/C=C/c1cnc[nH]1	-0.135 h (inactive)	-2% (inactive)	1 (inactive)	1.01 (inactive)	2.13	10700	10600	inactive	0.495 (inactive)
Fc1ccc(CN(C2=NCCN2)c2c(Cl)cccc2Cl)cc1	-0.015 h (inactive)	1% (inactive)	1 (inactive)	0.978 (inactive)	0.985	8870	9060	inactive	-0.75 (inactive)
OC[C@H]1NC[C@@H](O)[C@@H]1O	-0.11 h (inactive)	-3% (inactive)	1 (inactive)	0.888 (inactive)	1.22	8680	9770	inactive	0.015 (inactive)
O=C(c1ccc2c(c1)OCCO2)N1CCCCC1	-0.22 h (inactive)	-1% (inactive)	1 (inactive)	1.07 (inactive)	1.38	9110	8530	inactive	0.315 (inactive)
C=CC1(C)CC(=O)C2(O)C(C)(O1)C(OC(C)=O)C(O)C1C(C)(C)CCC(O)C12C (stereo not drawn)	0.345 h (inactive)	0% (inactive)	1.1 (inactive)	0.994 (inactive)	1.26	9840	9900	inactive	-0.035 (inactive)
CC(N)=O	-0.19 h (inactive)	0% (inactive)	0.9 (inactive)	1.08 (inactive)	1.34	10600	9870	inactive	1.1 (inactive)
O=C(O)CCCC[C@@H]1CCSS1	0.11 h (inactive)	0% (inactive)	1 (inactive)	0.958 (inactive)	0.931	9120	9520	inactive	0.53 (inactive)
CC(C)C[C@H](NC(=O)[C@H](O)[C@H](N)Cc1ccccc1)C(=O)O	-0.01 h (inactive)	-2% (inactive)	1 (inactive)	1.02 (inactive)	0.988	10100	9920	inactive	0.245 (inactive)
c1cnc2c(c1)ccc1cccnc12	0.09 h (inactive)	-3% (inactive)	1 (inactive)	0.996 (inactive)	2.62	2190	2200	inactive	-1.21 (inactive)
O=c1ccn([C@@H]2O[C@H](COP(=O)(O)OP(=O)(O)O)[C@@H](O)[C@H]2O)c(=O)[nH]1	0.165 h (inactive)	-1% (inactive)	1 (inactive)	0.992 (inactive)	1.43	9420	9500	inactive	0.745 (inactive)
COc1ccccc1N1CCN(CCN(C(=O)c2ccc(F)cc2)c2ccccn2)CC1	0.22 h (inactive)	-4% (inactive)	0.9 (inactive)	1.08 (inactive)	1.52	10200	9450	inactive	-0.25 (inactive)
O=C(O)C1CCNCC1	-0.105 h (inactive)	-2% (inactive)	1 (inactive)	1.1 (inactive)	0.954	10700	9760	inactive	0.31 (inactive)
CNC(=O)[C@H]1O[C@@H](n2cnc3c(NCc4ccc(N)cc4)ncnc32)C(O)[C@H]1O (stereo partly drawn)	-0.095 h (inactive)	-2% (inactive)	1 (inactive)	1 (inactive)	1.7	9670	9680	inactive	0.09 (inactive)
O=C1CCC(c2ccc(-n3ccnc3)cc2)=NN1	-0.075 h (inactive)	-1% (inactive)	1 (inactive)	1.07 (inactive)	0.666	10200	9510	inactive	-0.165 (inactive)
COc1cc(C(O)C(=O)O)ccc1O (stereo not drawn)	0.03 h (inactive)	-2% (inactive)	1 (inactive)	0.986 (inactive)	1.43	10600	10700	inactive	-0.02 (inactive)
COc1ccc2c(c1)c(CC(=O)O)c(C)n2C(=O)c1ccccc1	0.15 h (inactive)	-2% (inactive)	1 (inactive)	1.07 (inactive)	1.77	9380	8810	inactive	1.18 (inactive)
N#C/C(=C\c1ccc(O)c(O)c1)C(=O)NCCc1ccccc1	-0.04 h (inactive)	2% (inactive)	0.9 (inactive)	1.09 (inactive)	0.996	7900	7250	inactive	-1.06 (inactive)
O=Nc1ccc2oc(=O)ccc2c1	-0.05 h (inactive)	-2% (inactive)	1 (inactive)	1.06 (inactive)	0.992	10200	9600	inactive	-1.25 (inactive)

Compound	period change [1]	inhibition [2]	fluorescence ratio (interference) [3]	fold change [4, 7]	fold change [4, 8]	cell count [4, 9]	cell count [4, 10]	outcome [5]	z-score [6]
Nc1ccc(CCNc2ncnc3c2ncn3C2OC(CO)C(O)C2O)cc1 (stereo not drawn)	0.215 h (inactive)	-1% (inactive)	1 (inactive)	1.01 (inactive)	1.75	10600	10500	inactive	0.795 (inactive)
NCCCCCCCCCCN	0 h (inactive)	2% (inactive)	1 (inactive)	0.948 (inactive)	1.23	10300	10900	inactive	-0.23 (inactive)
CC(N)(C(=O)O)c1ccc(C(=O)O)cc1 (stereo not drawn)	-0.11 h (inactive)	-2% (inactive)	1 (inactive)	1.05 (inactive)	1.27	11100	10600	inactive	0.615 (inactive)
CNc1cc(NS(=O)(=O)c2ccc(N)cc2)nc(NC)n1	-0.065 h (inactive)	-3% (inactive)	1 (inactive)	1.09 (inactive)	0.965	9150	8390	inactive	0.695 (inactive)
[N-]=[N+]=Nc1ccc(C(=O)CSC[C@H](NC(=O)CC[C@H](N)C(=O)O)C(=O)NCC(=O)O)cc1	0 h (inactive)	-5% (inactive)	0.9 (inactive)	0.923 (inactive)	1.4	5390	5840	inactive	-1.12 (inactive)
N[C@@H](CCC(=O)N[C@H](CSN=O)C(=O)NCC(=O)O)C(=O)O	0.1 h (inactive)	-3% (inactive)	1 (inactive)	1.04 (inactive)	1.18	10800	10400	inactive	0.335 (inactive)
Cn1c(=O)c2[nH]c(-c3ccccc3)nc2n(C)c1=O	0.09 h (inactive)	-3% (inactive)	1 (inactive)	1.06 (inactive)	3.05	10000	9510	inactive	1.04 (inactive)
COc1ccc2c(c1)CCC1C2CC[C@@]2(C)C1CC[C@@H]2NCCCCCCN1C(=O)C=CC1=O (stereo partly drawn)	-0.255 h (inactive)	5% (inactive)	0.8 (active)	1.05 (inactive)	1.05	9380	8930	inactive	0.035 (inactive)
CN1CCC2(CCN3CCc4c(oc5ccccc45)C3C2)N(C)C1=O (stereo not drawn)	0.125 h (inactive)	3% (inactive)	1 (inactive)	1.04 (inactive)	0.751	7560	7300	inactive	-0.87 (inactive)
C#CCn1c(=O)c2c(ncn2C)n(C)c1=O	-0.07 h (inactive)	-1% (inactive)	1 (inactive)	0.971 (inactive)	0.997	10100	10400	inactive	0.15 (inactive)
CN1CCCC1CCOC(C)(c1ccccc1)c1ccc(Cl)cc1 (stereo not drawn)	0.12 h (inactive)	-3% (inactive)	1 (inactive)	1.24 (inactive)	1.31	4130	3330	inactive	-1.51 (inactive)
Nc1ccc(N2C(=O)c3ccccc3C2=O)c(Cl)c1	0.15 h (inactive)	0% (inactive)	1 (inactive)	0.973 (inactive)	1.66	10200	10500	inactive	0.45 (inactive)
COC(=O)C(N)Cc1ccc(Cl)cc1 (stereo not drawn)	-0.02 h (inactive)	1% (inactive)	1 (inactive)	0.984 (inactive)	1.85	9580	9740	inactive	0.46 (inactive)
CCCCCCCCCCCCCCSCC(=O)O	-0.08 h (inactive)	-2% (inactive)	1 (inactive)	0.985 (inactive)	1.37	9840	9990	inactive	-0.24 (inactive)
CCC1(O)CC2CN(CCc3c([nH]c4ccccc34)[C@@](C(=O)OC)(c3cc4c(cc3OC)N(C=O)C3[C@]45CCN4CC=C[C@@](CC)([C@@H](OC(C)=O)[C@]3(O)C(=O)OC)[C@H]45)C2)C1 (stereo partly drawn)	0.81 h (active)	2% (inactive)	1 (inactive)	1.3 (inactive)	1.29	1490	1140	inactive	-0.935 (inactive)
O[Si](CCCN1CCCCC1)(c1ccc(F)cc1)C1CCCCC1 (stereo not drawn)	-0.3 h (inactive)	-2% (inactive)	1 (inactive)	0.937 (inactive)	1.64	8140	8690	inactive	-0.95 (inactive)
c1ccc(CN2CCC3(CCCc4ccccc43)CC2)cc1	0 h (inactive)	-3% (inactive)	1 (inactive)	1.19 (inactive)	0.602	7360	6160	inactive	-1.27 (inactive)
O=C(c1cc(O)c(O)c([N+](=O)[O-])c1)c1ccccc1F	0.055 h (inactive)	5% (inactive)	0.9 (inactive)	1.18 (inactive)	1.45	7010	5940	inactive	-0.165 (inactive)
